Results as given in PubChem BioAssay (EPA / NIEHS).
Inconclusive results are not listed. Calls of active or inactive are those of the source. The calls were made as follows, unless noted: active = hit-call score of the fitted dose curve at least 0.9, where 1 is the maximum; inactive = score below 0.9.

Legend:
[1] = read-out: Signal transducer and activator of transcription 3 (Homo sapiens) (UniProt P40763); assay: LTEA_HepaRG_STAT3: Life Technologies and Expression Analysis (LTEA) Assay for Signal transducer and activator of transcription (STAT3) using HepaRG (AID 2283529); settings: mRNA level, 48 h; actives raise or lower the signal
How it was run: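 STAT3 transcript quantified by qRT-PCR against three housekeeping genes (ACTB, GAPDH, POLR2A), fitted both directions relative to DMSO. HepaRG cultures exposed 48 h to eight half-log concentrations, top 100 uM, 0.5% DMSO, serum-free induction medium.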

[2] = read-out: solute carrier (SLCO1B1), SLCO1B1 (gene 10599); assay: LTEA_HepaRG_SLCO1B1: Life Technologies and Expression Analysis (LTEA) Assay for solute carrier (SLCO1B1) using HepaRG (AID 2283530); settings: mRNA level, 48 h; actives raise or lower the signal
How it was run: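 Gain or loss of SLCO1B1 mRNA is fitted against the 0.5% DMSO vehicle in human HepaRG liver cells treated 48 h at up to 100 uM in half-log steps. Expression comes from qRT-PCR normalized to endogenous controls.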

[3] = read-out: sulfotransferase 2A1 (SULT2A1), SULT2A1 (gene 6822); assay: LTEA_HepaRG_SULT2A1: Life Technologies and Expression Analysis (LTEA) Assay for sulfotransferase 2A1 (SULT2A1) using HepaRG (AID 2283531); settings: mRNA level, 48 h; actives raise or lower the signal
How it was run: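 Cells were plated and cultured 48 h, switched to serum-free induction medium, then dosed in duplicate for 48 h (8 concentrations, max 100 uM). RNA was isolated and SULT2A1 expression measured by qRT-PCR; gain or loss of signal fitted relative to DMSO.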

[4] = read-out: Transforming Growth Factor (TGFB1), TGFB1 (gene 7040); assay: LTEA_HepaRG_TGFB1: Life Technologies and Expression Analysis (LTEA) Assay for Transforming Growth Factor (TGFB1) Transporter using HepaRG (AID 2283533); settings: mRNA level, 48 h; actives raise or lower the signal
How it was run: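 Expression change of TGFB1 in human HepaRG cells is measured after a 48 h chemical exposure, up to 100 uM in 0.5% DMSO vehicle. Curves are fitted in both directions relative to the DMSO baseline.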

[5] = read-out: TIMP1, TIMP1 (gene 7076); assay: LTEA_HepaRG_TIMP1: Life Technologies and Expression Analysis (LTEA) Assay for TIMP1 using HepaRG (AID 2283534); settings: mRNA level, 48 h; actives raise or lower the signal
How it was run: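 We dosed human liver HepaRG cultures for 48 hours with up to 100 uM test chemical and measured TIMP1 expression by qRT-PCR. Activity in either direction is fitted relative to the 0.5% DMSO vehicle.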

[6] = read-out: Tumor necrosis factor receptor 1 (TNFRSF1A), TNFRSF1A (gene 7132); assay: LTEA_HepaRG_TNFRSF1A: Life Technologies and Expression Analysis (LTEA) Assay for Tumor necrosis factor receptor 1 (TNFRSF1A) using HepaRG (AID 2283535); settings: mRNA level, 48 h; actives raise or lower the signal
How it was run: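 Expression of TNFRSF1A in human HepaRG liver cells was measured by qRT-PCR 48 h after chemical dosing (maximum 100 uM). Bidirectional curve fitting used 0.5% DMSO as baseline.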

[7] = read-out: Thyroid Hormone Responsive (THRSP), THRSP (gene 7069); assay: LTEA_HepaRG_THRSP: Life Technologies and Expression Analysis (LTEA) Assay for Thyroid Hormone Responsive (THRSP) using HepaRG (AID 2283536); settings: mRNA level, 48 h; actives raise or lower the signal
How it was run: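 THRSP transcript quantified by Fluidigm qRT-PCR against three housekeeping genes after 48 h chemical exposure of HepaRG cells in serum-free induction medium; eight-point half-log series, top 100 uM, 0.5% DMSO vehicle, duplicate wells.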

[8] = read-out: Cellular tumor antigen p53 (Homo sapiens) (UniProt P04637); assay: LTEA_HepaRG_TP53: Life Technologies and Expression Analysis (LTEA) Assay for Tumor Protein P53 (TP53) using HepaRG (AID 2283537); settings: mRNA level, 48 h; actives raise or lower the signal
How it was run: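 Differentiated HepaRG cells in serum-free induction medium exposed 48 h in duplicate to 8 half-log concentrations, top 100 uM, 0.5% DMSO. TP53 mRNA by TaqMan qRT-PCR (Fluidigm), normalized to ACTB, GAPDH, POLR2A; fitted bidirectionally versus DMSO.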

[9] = read-out: UDP glucuronosyltransferase (UGT1A1), UGT1A1 (gene 54658); assay: LTEA_HepaRG_UGT1A1: Life Technologies and Expression Analysis (LTEA) Assay for UDP glucuronosyltransferase (UGT1A1) using HepaRG (AID 2283538); settings: mRNA level, 48 h; actives raise or lower the signal
How it was run: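 Cells are plated, cultured 48 h, switched to serum-free induction medium, then dosed 48 h at eight concentrations (max 100 uM, 0.5% DMSO). RNA is isolated and UGT1A1 expression measured by qRT-PCR; changes versus DMSO are fitted in both directions.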

[10] = read-out: UDP glucuronosyltransferase (UGT1A6), UGT1A6 (gene 54578); assay: LTEA_HepaRG_UGT1A6: Life Technologies and Expression Analysis (LTEA) Assay for UDP glucuronosyltransferase (UGT1A6) using HepaRG (AID 2283539); settings: mRNA level, 48 h; actives raise or lower the signal
How it was run: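 Endpoint is UGT1A6 transcript induction or loss in a human liver cell line, quantified by TaqMan qRT-PCR 48 h after dosing. Concentrations ran from 100 uM downward in half-log steps in 0.5% DMSO; activity was fitted in both directions versus vehicle.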

[11] = read-out: X-box binding protein 1 (XBP1), XBP1 (gene 7494); assay: LTEA_HepaRG_XBP1: Life Technologies and Expression Analysis (LTEA) Assay for X-box binding protein 1 (XBP1) using HepaRG (AID 2283540); settings: mRNA level, 48 h; actives raise or lower the signal
How it was run: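 Human HepaRG monolayers receive test chemical for 48 h across an eight-point half-log series starting at 100 uM. XBP1 mRNA gain or loss is scored against DMSO by qRT-PCR.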

[12] = LTEA_HepaRG_LDH_cytotoxicity: Cytotoxicity Assessment in the Life Technologies and Expression Analysis (LTEA) Assay (AID 2283563; active = hit-call score of the fitted dose curve at least 0.9, where 1 is the maximum;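 as to AC50: LDH activity released into spent culture medium as a marker of cell death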)
How it was run: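 Human HepaRG hepatic cells are treated with test chemicals for 48 h at up to 100 uM in 0.5% DMSO. Cytotoxicity is scored from medium LDH against the vehicle control.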

[13] = TOX21_p53_BLA_p2_viability: Viability Assessment in the Tox21 HCT-116 p53 Agonism Beta-lactamase Assay, Phase 2 (AID 2283591; active = hit-call score of the fitted dose curve at least 0.9, where 1 is the maximum;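 also: compound exposure lasted 16 h at 37 °C; actives lower the ATP signal meaning cytotoxicity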)
How it was run: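 Cytotoxicity readout: CellTiter-Glo ATP luminescence, 30 min at room temperature, after the beta-lactamase read. Cells were HCT116 exposed 16 h at 37C to compounds pin-transferred at 217-fold dilution from DMSO stocks.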

[14] = target: Cellular tumor antigen p53 (Homo sapiens) (UniProt P04637); assay: TOX21_p53_BLA_p2_ratio: Tox21 HCT-116 p53 Agonism Beta-lactamase Assay, Ratio, Phase 2 (AID 2283592; active = hit-call score of the fitted dose curve at least 0.9, where 1 is the maximum)
Sequence of Cellular tumor antigen p53 (Homo sapiens) (P04637 whole entry, looked up): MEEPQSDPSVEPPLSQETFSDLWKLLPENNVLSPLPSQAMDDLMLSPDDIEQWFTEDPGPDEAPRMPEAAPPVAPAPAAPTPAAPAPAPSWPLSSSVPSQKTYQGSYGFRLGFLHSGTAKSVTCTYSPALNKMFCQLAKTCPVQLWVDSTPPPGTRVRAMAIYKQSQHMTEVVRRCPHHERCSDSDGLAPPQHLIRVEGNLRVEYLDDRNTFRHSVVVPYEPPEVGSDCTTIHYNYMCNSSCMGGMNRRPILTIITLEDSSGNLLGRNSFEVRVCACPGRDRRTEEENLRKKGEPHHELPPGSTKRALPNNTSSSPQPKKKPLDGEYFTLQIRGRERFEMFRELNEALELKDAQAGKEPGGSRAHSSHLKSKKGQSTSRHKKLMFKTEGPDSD
How it was run: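 Cleaved-to-uncleaved substrate ratio (460 vs 530 nm) measured in HCT116 cells with an inducible beta-lactamase reporter linked to p53 activity. Compounds incubated 16 h at 37C before 2 h room-temperature CCF4-AM loading.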

[15] = TOX21_p53_BLA_p3_viability: Viability Assessment in the Tox21 HCT-116 p53 Agonism Beta-lactamase Assay, Phase 3 (AID 2283593; active = hit-call score of the fitted dose curve at least 0.9, where 1 is the maximum;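 also: cells exposed to compound for 16 h before reading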)
How it was run: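 Cellular ATP was quantified by CellTiter-Glo luminescence, read after 30 min at room temperature. Beforehand, HCT116 cells (4000/well) received compound 5 h post-seeding, 217-fold diluted from DMSO, then incubated 16 h at 37C.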

[16] = target: Cellular tumor antigen p53 (Homo sapiens) (UniProt P04637); assay: TOX21_p53_BLA_p3_ratio: Tox21 HCT-116 p53 Agonism Beta-lactamase Assay, Ratio, Phase 3 (AID 2283596; active = hit-call score of the fitted dose curve at least 0.9, where 1 is the maximum)
How it was run: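 Cells were seeded at 4000/well, rested 5 h at 37C, then dosed with DMSO compound solutions (217-fold dilution) for 16 h. CCF4-AM substrate was loaded for 2 h at room temperature, and the 460/530 nm emission ratio was fitted for gain of signal versus DMSO.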

[17] = TOX21_p53_BLA_p4_viability: Viability Assessment in the Tox21 HCT-116 p53 Agonism Beta-lactamase Assay, Phase 4 (AID 2283597; active = hit-call score of the fitted dose curve at least 0.9, where 1 is the maximum;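 also: hits lower the luminescence signal meaning cytotoxicity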)
How it was run: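 Viability is taken as cellular ATP: after 16 h compound exposure of HCT116 cells and a 2 h room-temperature CCF4-AM substrate step, CellTiter-Glo reagent is added and luminescence is measured 30 min later.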

[18] = target: Cellular tumor antigen p53 (Homo sapiens) (UniProt P04637); assay: TOX21_p53_BLA_p5_ratio: Tox21 HCT-116 p53 Agonism Beta-lactamase Assay, Ratio, Phase 5 (AID 2283599; active = hit-call score of the fitted dose curve at least 0.9, where 1 is the maximum)
How it was run: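 Beta-lactamase reporter ratio (blue 460 nm over green 530 nm, 405 nm excitation) after 2 h CCF4-AM loading, in HCT-116 cells exposed 16 h at 37 C to compounds pinned at 217-fold dilution. Increases relative to DMSO baseline scored.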

[19] = read-out: Transforming Growth Factor (TGFA), TGFA (gene 7039); assay: LTEA_HepaRG_TGFA: Life Technologies and Expression Analysis (LTEA) Assay for Transforming Growth Factor (TGFA) using HepaRG (AID 2283532); settings: mRNA level, 48 h; actives raise or lower the signal
How it was run: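 TGFA transcript quantified by qRT-PCR (Fluidigm arrays) against three housekeeping genes, after 48 hours chemical treatment of HepaRG cells. Top concentration 100 uM with half-log dilutions, 8 points, duplicates, 0.5% DMSO.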

[20] = ATG_XTT_Cytotoxicity: Cytotoxicity Assessment in the Attagene TRANS-FACTORIAL HepG2 Assay (AID 2283584; active = hit-call score of the fitted dose curve at least 0.9, where 1 is the maximum)
How it was run: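 Transfect HepG2 with GAL4-UAS reporter units, dose compound, incubate 24 h, then measure viable cell number by XTT. Fit concentration response against DMSO baseline.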

Measured: AC50

Sequence of Signal transducer and activator of transcription 3 (Homo sapiens) (P40763 whole entry, looked up): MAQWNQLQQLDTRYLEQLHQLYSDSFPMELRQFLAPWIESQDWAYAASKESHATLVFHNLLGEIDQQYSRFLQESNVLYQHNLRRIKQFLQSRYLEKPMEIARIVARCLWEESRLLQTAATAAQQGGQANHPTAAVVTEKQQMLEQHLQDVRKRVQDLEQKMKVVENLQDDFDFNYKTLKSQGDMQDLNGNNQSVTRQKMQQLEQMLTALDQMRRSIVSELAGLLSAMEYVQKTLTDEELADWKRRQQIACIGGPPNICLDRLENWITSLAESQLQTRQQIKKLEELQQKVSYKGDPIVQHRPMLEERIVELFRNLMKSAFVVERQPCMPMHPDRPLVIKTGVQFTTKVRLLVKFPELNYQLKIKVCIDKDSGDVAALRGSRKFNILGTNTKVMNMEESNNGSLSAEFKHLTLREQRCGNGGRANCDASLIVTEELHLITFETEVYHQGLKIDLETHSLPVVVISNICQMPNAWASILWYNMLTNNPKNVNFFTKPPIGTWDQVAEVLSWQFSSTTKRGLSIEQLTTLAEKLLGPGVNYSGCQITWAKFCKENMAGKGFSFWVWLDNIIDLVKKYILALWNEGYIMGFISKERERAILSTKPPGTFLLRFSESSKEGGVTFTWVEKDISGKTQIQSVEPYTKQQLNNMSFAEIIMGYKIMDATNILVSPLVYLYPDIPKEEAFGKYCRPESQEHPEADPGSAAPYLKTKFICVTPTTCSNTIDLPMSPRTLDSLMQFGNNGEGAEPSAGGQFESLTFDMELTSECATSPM

Cc1cc(=O)[nH]c(=S)[nH]1
not listed: [19] | [20]
inactive: all other assays above

COCCOCCOC
active: [19] 1.21 µM | [8] 0.59 µM | [9] 3.2 µM | [11] 1.16 µM
not listed: [4] | [15] | [17]
inactive: all other assays above

O=C(O)CCCCC(=O)O
not listed: [19]
inactive: all other assays above

CNC(=O)[C@H]1O[C@@H](n2cnc3c(NCc4cc(Cl)ccc4OCc4cc(C)no4)ncnc32)[C@H](O)[C@@H]1N
not listed: [4] | [13] | [20]
inactive: all other assays above

Cc1ccc(Cl)cc1
not listed: [4] | [7] | [15]
inactive: all other assays above

CCCCN(CCCC)CCCC
not listed: [4] | [15]
inactive: all other assays above

Cc1cc(NC(=O)C(=O)O)cc(C)c1Oc1ccc(O)c2c1CCC2
active: [2] 50 µM | [3] 0.526 µM
not listed: [4] | [13] | [15] | [17] | [20]
inactive: all other assays above

CC(C)(C)c1cc(O)c(C(C)(C)C)cc1O
inactive: [1] | [19] | [11] | [13] | [15]
active: [2] 79.1 µM | [3] 90.9 µM | [5] 50 µM | [6] 78.3 µM | [7] 78.9 µM | [8] 86.7 µM | [9] 89.2 µM | [10] 91.3 µM | [12] 73.5 µM | [14] 80.1 µM | [16] 71.6 µM | [17] 69 µM | [18] 90.5 µM

O=C(N[C@@H](Cc1ccccc1)[C@@H](O)C(=O)N1C[C@@H](O)[C@@H](O)C1)c1cc2cc(Cl)ccc2[nH]1
active: [7] 88.6 µM | [8] 50 µM | [11] 50 µM | [17] 71 µM
not listed: [4] | [20]
inactive: all other assays above

FC(F)(F)C(F)(F)C(F)(F)C(F)(F)C(F)(F)C(F)(F)CCI
not listed: [13] | [17] | [19]
inactive: all other assays above

CCc1c(C(=O)NN2CCCCC2)nn(-c2ccc(Cl)cc2Cl)c1-c1ccc(Br)cc1
inactive: [1] | [6] | [7] | [14] | [16] | [18]
active: [2] 36.9 µM | [3] 37.4 µM | [19] 55.3 µM | [5] 86.5 µM | [8] 29.8 µM | [9] 58.1 µM | [10] 73.6 µM | [11] 74.9 µM | [12] 61.6 µM | [13] 5.6 µM | [15] 9.14 µM | [17] 2.1 µM

COC(=O)c1ccc(O)cc1
not listed: [19]
inactive: all other assays above

CCCCCCCCCCO
active: [5] 12.2 µM
not listed: [4] | [15] | [17]
inactive: all other assays above

NS(=O)(=O)c1cc2c(cc1Cl)NCNS2(=O)=O
not listed: [4] | [20]
inactive: all other assays above
